Assay outcomes deposited in PubChem by National Center for Advancing Translational Sciences (NCATS).
LmPK inhibitor – inhibitors of Leishmania mexicana pyruvate kinase. Potency, µM (top dose mostly 57.5 µM), without a hit: at the highest dose activity change, negative = inhibition, usual class: inhibitors. Q27686. purified LmPK, Kinase-Glo ATP luminescence, 1 h. actives 0.37% (n = 290,000); note: % is set by controls: 0 for no effect and ±100 for the full control effect
Target sequence (Q27686 whole entry, looked up): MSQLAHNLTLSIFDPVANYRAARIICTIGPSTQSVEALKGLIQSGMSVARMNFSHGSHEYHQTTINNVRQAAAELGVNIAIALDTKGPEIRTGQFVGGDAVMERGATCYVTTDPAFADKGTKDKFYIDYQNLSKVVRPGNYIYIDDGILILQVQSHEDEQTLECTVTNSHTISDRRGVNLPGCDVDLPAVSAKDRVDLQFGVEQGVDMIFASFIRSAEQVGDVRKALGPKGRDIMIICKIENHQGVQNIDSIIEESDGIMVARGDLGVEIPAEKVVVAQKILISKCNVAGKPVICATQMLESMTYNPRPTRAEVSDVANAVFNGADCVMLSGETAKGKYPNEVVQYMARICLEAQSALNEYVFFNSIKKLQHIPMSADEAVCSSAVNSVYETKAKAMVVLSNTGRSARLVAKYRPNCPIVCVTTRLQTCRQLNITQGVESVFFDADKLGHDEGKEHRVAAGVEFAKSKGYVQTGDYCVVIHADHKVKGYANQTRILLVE
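Kinase-Glo luminescence read after 1 h RT reaction of 0.1 nM LmPK with 0.5 mM PEP and 0.1 mM ADP. Activity scaled between uninhibited and enzyme-free controls.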
NS1 inh – blocks influenza NS1 protein function; AID 2326; Potency, µM (top dose mostly 46.1 µM), for inactives: top-dose activity, positive = more growth; actives 0.4% (n = 270,000); calls by dose curve; note: actives are rising curves; nearly all actives have a fitted effect of over 50% in size
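In this qHTS, NS1 from influenza A is expressed in budding yeast, where it slows growth. Cells are switched from glucose to 2% galactose medium (pH 6.0, -URA), treated with compound, and growth recovery is read at OD600.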
Tb PYK inh – T. brucei pyruvate kinase inhibition; Q57TT1; TbPYK enzyme, Kinase-Glo Plus ATP luminescence, 45 min; Potency, µM (highest dose often 76.8 µM), for inactives: top-dose activity, negative = inhibition, most hits filed as inhibitors; actives 0.12% (n = 410,000); note: % is set by controls: 0 for no effect and ±100 for the full control effect; nearly all actives have a fitted effect of over 50% in size
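Luminescence from Kinase-Glo Plus, added after a 45-minute room-temperature reaction, served as the end-point read-out. The enzyme and substrate were preincubated with compound before ADP (130 uM final) initiated turnover. Concentration-effect curves came from normalized qHTS data.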
RE007 growth inh – less growth of the S. pombe RE007 Vpr strain; S. pombe RE007 Vpr strain, BacTiter-Glo ATP luminescence, 24 h; Potency, µM (series often up to 92.2 µM), for the others: top-dose activity change, negative = less growth, actives largely listed as inhibitors; actives 0.21% (n = 360,000); active = well fitted falling curve with a large enough effect; inconclusive = small, poorly fitted or top-dose-only effect; inactive = no such curve, though single readings can be large or run the other way; note: % is set by controls: 0 for no effect and ±100 for the full control effect; nearly all actives have a fitted effect of over 50% in size
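Fission yeast strain RE007, carrying one chromosomally integrated HIV-1 vpr copy, was seeded at OD 0.01 in PMG+AL medium with 23 nL pinned compound. After 24 h at 30 °C and 99% humidity, viability was read by BacTiter-Glo luminescence.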
Starred values were filed as active, the others as inactive; u = inconclusive; x = not tested or not shown. Most compounds without a hit are left out; they make up all but 0.77% or so of the library. Unless noted, calls come from the whole dose curve; as a rule, active = well fitted curve in the direction sought with a large enough effect; inconclusive = small, poorly fitted or top-dose-only effect, or another doubt; inactive = no such curve, though single readings can be large; an effect the other way counts as inactive or inconclusive. Potency is the fitted concentration of half-maximal effect.

SMILES | LmPK inhibitor | NS1 inh | Tb PYK inh | RE007 growth inh
Cc1ccc(-c2cc(C(=O)Nc3ccc(S(=O)(=O)Nc4nccs4)cc3)c3ccccc3n2)c(C)c1 | -2% | 18% | -15% | 15%
O=C(C#Cc1ccccc1)c1ccco1 | -4% | -128% | 4% | 8.9µM*
S=c1[nH]nc(COc2ccccc2)n1Cc1ccccc1 | -22% | 5% | u | -15%
O=c1cc(NCc2ccc3c(c2)OCO3)[nH]c(=O)n1-c1ccc(Cl)cc1 | -13% | 7% | -4% | u
O=C(c1ccccc1)c1cc(F)c(N2CCOCC2)cc1Cl | -3% | -55% | 3% | 40µM*
O=C(/C=C/Nc1ccc(F)cc1F)c1cccs1 | 8.9µM* | -11% | u | -29%
CCC1CCCN1Cn1cnc2c([nH]c3ccc(Cl)cc32)c1=O (stereo unspecified) | 8% | 0% | -2% | 5%
Cc1nc(Nc2nc3ccccc3o2)nc(C)c1C | 18µM* | x | u | -20%
O=C1CC(=O)N(c2ccc(Cl)cc2)C(=O)N1 | -3% | 27% | -7% | -2%
O=C(c1ccccc1)c1ccccc1N1C(=O)C=CC1=O | 14µM* | -76% | 5µM* | 35µM*
COc1ccc2c(c1)c1c(C)c3cnccc3c(C)c1n2CCCN | x | 0% | x | x
O=c1c2c([N+](=O)[O-])cc([N+](=O)[O-])cc2sn1Cc1ccccc1 | -6% | -59% | 1.6µM* | -38%
COc1ccc(-c2n[nH]c(=S)n2Cc2ccccc2)cc1 | u | 23% | u | -12%
Clc1ccc(-c2cn3ccccc3n2)cc1 | -3% | -41% | -13% | u
CCn1nc(C)cc1-c1nnc(Sc2ncc([N+](=O)[O-])s2)n1C | 1% | -84% | -22% | 35µM*
Cc1cccn2cc(-c3cccc(NC(=O)C(C)C)c3)nc12 | x | x | -3% | x
CN(C)c1ccc(/C=N/NC(=O)c2ccnn2C)cc1 | 8.9µM* | -7% | u | -13%
Fc1ccc(NCc2n[nH]c(=S)n2Cc2ccccc2)cc1 | u | x | 7.1µM* | 11%
O=C(COc1ccc(Cl)cc1Cl)OCC(=O)N1CCCc2ccccc21 | 1% | -12% | 5% | 4%
Cc1ccc(S(=O)(=O)N2CCOCC2)cc1NC(=O)CSc1nnc2cc(C)c3ccccc3n12 | -1% | 8% | -7% | -1%
O=c1cc(O)nc(SCc2ccccc2)n1-c1ccccc1 | 0% | u | -8% | 3%
Cn1c(/C=C/c2ccccc2)nc2ccccc21 | 5µM* | -49% | u | u
CC(=O)c1sc(NC(=O)c2ccccc2F)nc1C | 14µM* | -15% | -9% | -26%
S=c1[nH]nc(CCSCc2ccccc2)n1-c1ccccc1 | -7% | 9% | 5.6µM* | 7%
CCc1nn2c(=O)cc(COC(=O)c3cccc(NC(=O)c4ccccc4C)c3)nc2s1 | x | x | 2% | x
SMILES | LmPK inhibitor | NS1 inh | Tb PYK inh | RE007 growth inh
O=C(/C=C/Nc1ccc(F)cc1F)c1ccco1 | 10µM* | -7% | u | -1%
N/C(Cc1ccc(Cl)cc1Cl)=N\OC(=O)c1cccs1 | 4% | -39% | 2% | 18µM*
O=C(O)CCn1cc(C=C2C(=O)NC(=S)NC2=O)c(-c2ccccc2)n1 | -2% | 13% | u | 6%
CC(=O)Oc1cccc(N2C(=O)C3C(C2=O)C2C=CC3C23CC3)c1 (stereo unspecified) | -3% | u | -25% | -1%
C/C(=N/NC(=O)c1ccoc1C)c1ccc(NC(=O)C2CCCC2)cc1 | -10% | 3% | 1% | 8%
COCCNC(=O)c1onc(CCl)c1C(=O)OC | 1% | 3% | -6% | 5%
O=C(/C=C\Nc1ccccn1)c1ccccc1 | 13µM* | -172% | -16% | 0%
Cc1cnc(C(=O)Nc2ccccc2F)cn1 | 18µM* | -4% | -27% | -16%
Cc1ccc(S(=O)(=O)N(Cc2n[nH]c(=S)n2-c2ccccc2)c2cccc(Cl)c2)cc1 | -20% | 11% | u | 3%
N/C(=N\OC(=O)c1ccc(Cl)c(Cl)c1)c1ccccn1 | -29% | -130% | -3% | -7%
Cc1ccc(S(=O)(=O)Nc2c(Cl)c(Cl)c(O)c3ccccc23)cc1 | 6.3µM* | -122% | x | x
Cc1ccc(S(=O)(=O)Nc2ccc(-c3ccc(N4CCCCCC4)nn3)cc2)cc1C | x | x | 0% | x
O=C1[C@@H]2[C@@H](CN3CN(c4ccccc4)N=C(c4ccccc4)[C@@]23c2ccccc2)C(=O)N1c1ccccc1 | x | x | -21% | 40µM*
Cc1oc(=O)c(NC(=O)c2ccc(Cl)cc2)cc1C(=O)c1ccccc1 | -1% | -97% | u | 28µM*
COc1ccc(-c2nc3ccc(C4=C(C)CC(=O)NN4)cc3[nH]2)cc1 | x | x | 3% | x
COC(=O)c1ccccc1NC1=C/C(=N\S(=O)(=O)c2cccs2)c2ccccc2C1=O | 18µM* | 4% | -5% | -29%
O=[N+]([O-])c1ccc(Sc2cccc[n+]2[O-])c2nonc12 | u | -66% | 18µM* | 10µM*
O=C(O)[C@@H]1[C@@H](C(=O)Nc2ccccc2)[C@@H]2C=C[C@@H]1O2 | x | -1% | x | x
O=C(NCC1CCCCC1)C12CN(Cc3ccccc3)CC1C(c1cccc([N+](=O)[O-])c1)=NO2 (stereo unspecified) | 8% | 23% | -1% | -9%
CC(C)(C)OC(=O)CN(Cc1ccc(Cl)cc1)Cc1ccc([N+](=O)[O-])s1 | x | x | 1% | x
CCCCOc1ccc(Nc2cc(Cl)ccc2C(=O)O)cn1 | u | -87% | 7% | 28µM*
Fc1ccc(-n2c(-c3ccc4c(c3)OCO4)n[nH]c2=S)cc1Cl | 14µM* | 12% | 4µM* | 19%
O=C1NC(=O)C(=Cc2ccc(-c3cc(Cl)ccc3[N+](=O)[O-])o2)C(=O)N1 | -3% | 1% | 18µM* | 3%
COc1ccc([N+](=O)[O-])c(S(=O)(=O)c2ccc(Cl)cc2)n1 | 0% | -77% | 6% | 13µM*
CC(C)(C)c1ccc(O)c(N=Cc2cc3c(cc2[N+](=O)[O-])OCO3)c1 | 1.6µM* | u | u | 9%
SMILES | LmPK inhibitor | NS1 inh | Tb PYK inh | RE007 growth inh
COC(=O)c1ccc(CSc2nnc(SCc3ccc(C(=O)OC)o3)s2)o1 | 1% | -18% | -17% | -7%
CCc1ccc(NC(=O)N(Cc2c[nH]c3ccccc23)C2CCCCCC2)cc1 | x | x | -5% | x
COc1ccc(NC(=O)N2CCC3(CC2)CCN(C(=O)c2cccc(F)c2)CC3)cc1 | x | x | 0% | x
O=c1c2cc(F)ccc2sn1-c1ccc(F)cc1 | x | x | 8.9µM* | 11µM*
Cc1c(CNC(C)CCc2ccccc2)c(C(=O)O)c(C)n1Cc1ccc(F)cc1Cl (stereo unspecified) | x | x | 1% | x
CNC(=O)/C(C#N)=C/c1cccc(Oc2ccccc2)c1 | 2% | -119% | 1% | 18µM*
Fc1ccccc1Nc1nc2ccccc2o1 | 16µM* | -31% | u | u
COc1c(Cl)cccc1-c1cn2ccccc2n1 | 7.1µM* | -61% | -11% | u
